Laboratory results from PubChem BioAssay (EPA / NIEHS).
Active and inactive are the calls of the source. How the source made its calls: active means hit-call score of the fitted dose curve at least 0.9, where 1 is the maximum; inactive means score below 0.9.

These molecules were tested on Tissue Factor, F3 (gene 2152) (assay: BSK_LPS_TissueFactor: BioMAP Diversity Plus: LPS Assay for Tissue Factor Biomarker Activity (AID 2283084)). Details: primary human HUVEC with PBMC; actives raise or lower the signal.
Protocol: BSK_LPS is a cell-based, multiplexed-readout assay that uses umbilical vein endothelium and peripheral blood mononuclear cells, a human vascular primary cell co-culture, with measurements taken at 24 hours after chemical dosing in a 96-well plate.BSK_LPS_TissueFactor is an assay component measured in the BSK_LPS assay. It measures CD142 Tissue Factor antibody related to regulation of gene expression using ELISA technology.Data from the assay component BSK_LPS_TissueFactor was analyzed into 1 assay endpoint. This assay endpoint, BSK_LPS_TissueFactor, was analyzed with bidirectional fitting relative to DMSO as the negative control and baseline of activity. Using a type of binding reporter, gain or loss-of-signal activity can be used to understand changes in the signaling as they relate to the gene F3. Furthermore, this assay endpoint can be referred to as a primary readout, because this assay has produced multiple assay endpoints where this one serves a signaling function. To generalize the intended target to other relatable targets, this assay endpoint is annotated to the cytokine intended target family, where the subfamily is coagulation factor.
The levels of cell surface (or secreted, indicated by the prefix "s") biomarker endpoints were measured by ELISA. Overt cytotoxicity to cells in confluent adherent cultures (all systems other than the BT system) was assessed by measuring total protein levels using sulforhodamine B (SRB) staining in parallel cultures at the time of biomarker measurements, indicated as SRB endpoints. For proliferation assays for adherent cell types, individual cell types are cultured at sub-confluence and relative cell numbers quantified by SRB staining at time points optimized for each system (48 h: 3C and CASM3C systems; 72 h: BT and HDF3CGF systems; 96 h: SAg system). SRB was performed by staining cells with 0.1% SRB after fixation with 10% TCA and reading wells at 560 nm.Viability and proliferation of PBMC (T cells) was quantified by Alamar Blue reduction for the SAg and BT systems. For PBMC viability (referred to as PBMC Cytotoxicity within the assay endpoint names), cells were plated (75,000/well in a 96-well plate) and then chemical samples added for 1 h before addition of activators, SEB and TSST-1 (20 ng/mL final concentration each). Cells were incubated for 90 h. Then, Alamar Blue (20 uL/well) (Invitrogen, Cat DAL1100) was added for 6 h, and the plates were read with a fluorescence microplate reader at 546/580 nm (excitation/emission). For PBMC proliferation, cells were plated and activated as above but incubated for only 16 h prior to addition of Alamar Blue. Plates were read after 6 h.

outcome, inactive:
O=C(OCCCCCCOC(=O)c1ccccc1)c1ccccc1
Clc1cc(Cl)c2c(c1)N=C1CCCCCN1C2
O=C(O)c1ccccc1-n1cc(C(=O)O)c(=O)c2cc(Nc3c(F)cc(F)cc3Cl)c(Cl)cc21
Cc1ccc(C(C)C)cc1
CC1=CC(=O)/C(=C(/C)O)C(=O)O1
c1ccc(C[n+]2cccc3ccccc32)cc1
O=C1O[C@H]([C@@H](O)CO)C(O)=C1O
CCN(Cc1cccc(S(=O)(=O)O)c1)c1ccc(C(=C2C=CC(=[N+](CC)Cc3cccc(S(=O)(=O)O)c3)C=C2)c2ccccc2S(=O)(=O)[O-])cc1
O=C=NCCCCCCN=C=O
O=C(O)Cc1cc(I)c(Oc2ccc(O)c(I)c2)c(I)c1
OCCO
c1ccc2ccccc2c1
Cc1ccc2oc(CN(Cc3ccccc3)C(=O)Nc3c(F)cc(F)cc3F)c(-c3ccc(Cl)cc3)c2c1
Cc1ncc(CO)c(CO)c1O
COc1cccc([C@H](O)C2CCN(CCc3ccc(F)cc3)CC2)c1OC
CCCCCCCCN(C)CCCCCCCC
CC1(C)NC(=O)N(c2ccc([N+](=O)[O-])c(C(F)(F)F)c2)C1=O
CCCCCCCCCCCO
O=C(O)Cn1c(=O)n(Cc2ccc(Br)cc2F)c(=O)c2ccc(Cl)cc21
CC[C@@H]1C[C@H](N(Cc2cc(C(F)(F)F)cc(C(F)(F)F)c2)C(C)=O)c2cc(C(F)(F)F)ccc2N1C(=O)OC(C)C
C[C@]12CC[C@@H]3c4ccc(O)cc4CC[C@H]3[C@@H]1CC[C@H]2O
CCCCCCCCCC(=O)O
CCCCCCCC[Si](OCC)(OCC)OCC
Cc1cn([C@H]2C[C@H](N=[N+]=[N-])[C@@H](CO)O2)c(=O)[nH]c1=O
O=C1CCC(C2CCCCC2)CC1

AC50, active:
CCCCCCCCCCCCO 19.8 µM
CC/C(=C(/CC)c1ccc(O)cc1)c1ccc(O)cc1 29.9 µM
CN(C)c1ccc(C(=C2C=CC(=[N+](C)C)C=C2)c2ccc(N(C)C)cc2)cc1 0.662 µM
COc1ccc2cc(S(=O)(=O)N[C@H](CC(=O)N[C@H](Cc3ccc(CN4[C@H](C)CCC[C@@H]4C)cc3)C(=O)N(C)C(C)C)c3ccc4c(c3)OCO4)ccc2c1 33.9 µM
CN(C)C(=O)C1(N2CCCCC2)CCN(CC[C@@]2(c3ccc(Cl)c(Cl)c3)CN(C(=O)c3ccccc3)CCO2)CC1 31.2 µM
O=C(Nc1ccc(Cl)cc1)Nc1ccc(Cl)c(Cl)c1 2.26 µM
NCc1cccc(C2CCN(C(=O)c3ccc(C#Cc4ccccc4F)o3)CC2)c1 28.2 µM
CN1C(=O)N(c2ccccc2Br)Cc2cnc(Nc3ccc4c(c3)OCC(CO)O4)nc21 (stereo not given) 3.52 µM
CC(C)(C)c1cc(/C=C2\SC(N)=NC2=O)cc(C(C)(C)C)c1O 25.1 µM
O=c1c(-c2ccc(O)cc2)coc2cc(O)cc(O)c12 13.2 µM
CC(=O)N1CCN(c2ccc(OC[C@H]3CO[C@](Cn4ccnc4)(c4ccc(Cl)cc4Cl)O3)cc2)CC1 33 µM
CCN(CC)C(=O)c1cc(S(=O)(=O)Cc2ccccc2)c(N2CCC(c3ccccc3)CC2)cc1N(CC)CCN(C)C 33.5 µM
CCCCCCCCCCCC[N+](C)(C)C 32.4 µM
O=c1[nH]sc2ccccc12 17.7 µM
CCN(Cc1cccnc1)C(=O)c1cccc(Cl)c1[C@]1(C)C(=O)N(Cc2ccc(OC)cc2OC)c2ccc(Cl)cc21 12.5 µM
